# Screening results (PubChem)
# Most compounds without a hit are left out; they make up all but 3.3% or so of the library.
# SSB-PriA inh: K. pneumoniae PriA-SSBct interaction inhibition; inhibition, % at 33 µM; hit rate 0.6% among 430,000; AlphaScreen SSBct-PriA binding, biotinylated peptide; in the data active = inhibition mostly above about 37%, no sharp cut-off; inactive = mostly below about 20%;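 note: plate controls were negative control peptide for no effect and reference peptide for full effect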
# BoNT F protease: blocks Botulinum neurotoxin F light chain protease; Multiplex microsphere protease cleavage assay, flow cytometry; hit rate 0.22% among 360,000; AID 588497; inhibition, % at 10 µM; in the data active = inhibition above about 35%, passing the limit was not always enough; inconclusive = no clear call, values can overlap the other calls; note: plate controls were buffer without enzyme for full effect and enzyme alone for no effect
# BoNT A protease: BoNT A light chain protease inhibition | multiplex microsphere protease substrate cleavage, flow cytometry | inhibition, % at 10 µM | hit rate 0.17% among 360,000; note: plate controls were buffer without enzyme for full effect and enzyme alone for no effect
# Bead autofluor: flagged as autofluorescent in microsphere protease counterscreen; hit rate 3.1% among 360,000; compound autofluorescence counterscreen, microsphere flow cytometry; hits give high values; AID 624483; fluorescence intensity (test concentration not listed); in the data active = fluorescence intensity above about 16000; inconclusive = no clear call, values can overlap the other calls
# MazEF act: MazEF (E. coli) toxin RNase activation; FAM/BHQ RNA-DNA oligo cleavage fluorescence, 5 h; P0AE70; activation, % at 20 µM; AID 504720; hit rate 0.32% among 350,000; in the data active = activation above about 50%
# Anthrax LF prot: inhibitors of Bacillus anthracis lethal factor protease | hit rate 0.12% among 360,000 | multiplex microsphere protease cleavage assay, LF | inhibition, % at 10 µM | P15917; note: plate controls were buffer without enzyme for full effect and enzyme alone for no effect
# * hit, by the source's call; ? = inconclusive; / = no result shown; + = active, no number; ! = repeats disagree. Cut-off read from the data, not from the text of the source, unless noted: active = inhibition above about 30%; inconclusive = no clear call, values can overlap the other calls; inactive = below that.
SMILES,SSB-PriA inh,BoNT F protease,BoNT A protease,Bead autofluor,MazEF act,Anthrax LF prot
Cc1cc2c3c(c1)C1(SCC(=O)N1c1ccc(F)cc1)C(=O)N3C(C)(C)CC2C (configuration not stated),-15,-10,-8,18092*,4,-4
COc1ccc(C(=O)C=C(C)Nc2ccc3c(c2)OCO3)cc1,8,/,/,/,/,/
Nc1cc(N)cc(-c2nc3ccccc3[nH]2)c1,45*,-25,0,2565,15,-13
CC(C)C1C(c2ccccc2)N(C)C(c2ccccc2)CC1(O)c1ccccc1 (configuration not stated),5,1,2,21931*,5,0
CCOC(=O)N1CCN(c2nc3cc(C(=O)OC)ccc3c(=O)n2Cc2ccc(F)cc2)CC1,-1,/,/,/,/,/
COc1ccc2c(C)cc(SCc3c(C)noc3C)nc2c1,-35,2,4,22377*,-11,-2
CSC1CC2CCC(C1)N2C(=O)c1ccc(-c2ccsc2)cc1 (configuration not stated),13,/,/,/,/,/
O=C1CC(CCC(=O)NC2CC2)c2ccccc2N1 (configuration not stated),-28,2,1,20432*,-1,0
COc1cccc(C(=O)C2CN(c3ccccc3)CC2c2ccc(Cl)cc2)c1 (configuration not stated),-31,-5,-2,21602*,-10,-4
CC(OC(=O)CN(C)S(=O)(=O)c1ccc(Cl)cc1)C(=O)Nc1cccc(Cl)c1 (configuration not stated),-17,5,-1,10400,0,-5
Cc1cc([C@@H](O)CCNC(=O)NC2CCCC2)c(C)o1,2,/,/,/,/,/
Cc1cccc(OC(=O)N2CCOCC2)c1,-3,0,-1,24289*,1,-3
CCOc1ccccc1C(=O)NC(C(=O)OCC(=O)NNC(=O)c1cccs1)C(C)C (configuration not stated),/,2,0,3798,6,-5
Cc1cc(C)c2sc(N(CCCN(C)C)C(=O)c3ccc(S(=O)(=O)N4CCCc5ccccc54)cc3)nc2c1,47*!,-11,-6,?,-21,-6
Cc1c(C(=N)C(C#N)C#N)c(=N)oc2c1ccc1ccccc12,70*,3,2,3219,16,-5
O=S(=O)(Cc1ccco1)C1CN(S(=O)(=O)/C=C/c2ccccc2)C1,-14,/,/,/,/,/
O=C(Nc1cccc2c1CCCC2)C1CCN(c2nnnn2-c2ccccc2)CC1,-9,13,1,8810,-2,-8
COC(CNC(=O)c1ccc2c(c1)nc(C)n2-c1cc(C)cc(C)c1)OC,2,10,3,2960,0,0
CCn1c(=O)cc(OCC(=O)Nc2cc(C)ccn2)c2ccccc21,-5,1,0,22556*,4,-1
O=C1N2CCCc3cccc(c32)C12Nc1ccccc1S2 (configuration not stated),6,-8,-1,2154,6,-4
CCOC(=O)C1=C(C)N=c2sc(=Cc3ccc(OCC(=O)O)c(OC)c3)c(=O)n2C1c1ccc(OC)cc1 (configuration not stated),-9,/,/,/,/,/
Cc1ccc(C)c(N2CCN(C(=O)CCCn3c(=S)[nH]c4cc5c(cc4c3=O)OCO5)CC2)c1,-5,-8,-3,17273*,-10,0
CSC1CC2CCC(C1)N2C(=O)c1cc2cc(F)ccc2s1 (configuration not stated),-4,/,/,/,/,/
CC12CCC(C(=O)NN)(OC1=O)C2(C)C (configuration not stated),-1,/,/,/,/,/
Cn1c(=O)cc(OCC(=O)N2CCCc3ccccc32)c2ccccc21,-11,-6,-2,21145*,-3,1
SMILES,SSB-PriA inh,BoNT F protease,BoNT A protease,Bead autofluor,MazEF act,Anthrax LF prot
O=c1[nH]c2cc3c(cc2cc1CN(Cc1ccccc1)Cc1nnnn1Cc1ccco1)OCCO3,7,0,1,3616,49,2
COc1cc(C(=O)Oc2cc(N)n(S(=O)(=O)c3ccccc3)n2)cc(OC)c1OC,6,2,2,4571,27,1
O=C(NCC1(Sc2ccccc2)CCOCC1)c1ccc2ncsc2c1,-1,/,/,/,/,/
Cc1ccc(N=Cc2ccc(O)cc2O)cc1F,-6,2,?,21566*,194*,1
CC(C)Cn1c(/C=N\Nc2nc3ccccc3[nH]2)nc2ccccc21,-16,/,/,/,/,/
COc1ccc(-c2cc(C(=O)Nc3c(C)nn(Cc4ccccc4Cl)c3C)no2)cc1OC,-16,-6,?,22371*,0,0
O=C(OCC#CCSc1nnc(-c2cccc3ccccc23)o1)c1ccc(Br)cc1,-12,-3,0,3587,-3,-2
CCCCc1ccc(C(=O)O)nc1,87*,-18,-3,5995,-3,-5
Cc1oc(-c2ccccc2F)nc1CN1CCC(C(=O)NCc2cccs2)CC1,1,0,1,21985*,2,-2
S=c1[nH]nc(C2CCCCC2)n1/N=C/c1ccc(Br)s1,/,39*,?,10813,-5,-19
C=CCn1cc(C=C2C(=O)NC(=O)NC2=O)c2ccccc21,-10,18,-2,4080,-9,9
O=S(=O)(c1ccc(Cl)cc1)N1CCC(n2cnc3cc(C(F)(F)F)ccc32)CC1,-4,-2,-1,16517*,5,0
CC(C)NC(=O)c1ccc(Cn2c(SCC(=O)Nc3ccc(F)cc3)nc3cc4c(cc3c2=O)OCO4)cc1,-3,/,/,/,/,/
Cc1ccc(C)c(C(=O)Cn2ncc(Cl)c(Cl)c2=O)c1,-3,-1,0,2769,1,0
O=C(Oc1ccccc1C=Nc1cccc2ccccc12)c1cc([N+](=O)[O-])cc([N+](=O)[O-])c1,9,/,/,/,/,/
